# Measured values published in the supplement of paper PMC4894684.
# Where a name gives a salt, the structure may show the parent alone. ± gives the standard deviation of the averaged measurements.
# Tested on: Toxoplasma gondii RH (in HFF)
# Assay: parasite growth relative to the screen mean (all compounds = 100%); higher = less inhibition of parasite growth
# Details: 5 µM; 72 h; oxygen 21 %
# How it was run: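 Growth values are relative to the mean of the whole screen and averaged over duplicate screens, with all compounds together set to 100%. Parasites (RH β-Gal–GFP Toxoplasma, MOI 1:5) were added within 2 h of pinning compounds at 5 µM final onto confluent human foreskin fibroblasts and grown 72 h at 21% O2. Parasite number came from CPRG β-Gal readings against in-plate standard curves.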
row,Compound,parasite growth
1,Cn1cnc2c(NCc3ccccc3)nc(NCCO)nc21 [Olomoucine],127 ± 7.9%
2,Cc1[nH]c(/C=C2\C(=O)Nc3ccc(S(=O)(=O)Cc4c(Cl)cccc4Cl)cc32)c(C)c1C(=O)N1CCC[C@@H]1CN1CCCC1,< 0%
3,CCOc1cc(CC(=O)N[C@@H](CC(C)C)c2ccccc2N2CCCCC2)ccc1C(=O)O [Repaglinide],150 ± 13%
4,CCC(NC(C)C)C(O)c1ccc(O)c2[nH]c(=O)ccc12 (stereo not drawn) [Procaterol hydrochloride],132 ± 21%
5,CCCCc1nn(-c2ccccc2C(F)(F)F)c(=O)n1Cc1ccc(-c2ccccc2S(=O)(=O)NC(=O)c2sccc2C)cc1,137 ± 20%
6,O=S(=O)(c1cccc2cnccc12)N1CCCNCC1 [Fasudil hydrochloride],90.6 ± 21%
7,O=c1cc(N2CCNCC2)oc2c(-c3ccccc3)cccc12,150 ± 30%
8,NCCCCCc1c[nH]cn1 [Impentamine dihydrobromide],132 ± 7.9%
9,CC1CCN(CC[C@H]2CCCN2S(=O)(=O)c2cccc(O)c2)CC1,120 ± 15%
10,CN1CCC[C@@H]1Cc1c[nH]c2ccc(CCS(=O)(=O)c3ccccc3)cc12 [Eletriptan hydrobromide],126 ± 18%
11,CC(Cc1ccc(O)c(O)c1)(NN)C(=O)O [(S)-(-)-Carbidopa],147 ± 34%
12,COc1ccc2c3c1O[C@H]1C[C@@H](O)C=C[C@@]31CCN(C)C2 [Galanthamine hydrobromide],138 ± 30%
13,O=C1CC2(CCCC2)CC(=O)N1CCCCN1CCN(c2ncccn2)CC1 [Buspirone hydrochloride],171 ± 21%
